Compound activity from PubChem.
GLS inh: qHTS for Inhibitors of Glutaminase (GLS); GLS enzymatic activity, qHTS titration; Potency, µM (series often up to 45.5 µM), usual class: inhibitors; 410,000 tested, 0.21% active; Glutaminase kidney isoform, mitochondrial (Homo sapiens), O94925
Target sequence (O94925 whole entry, looked up, canonical isoform): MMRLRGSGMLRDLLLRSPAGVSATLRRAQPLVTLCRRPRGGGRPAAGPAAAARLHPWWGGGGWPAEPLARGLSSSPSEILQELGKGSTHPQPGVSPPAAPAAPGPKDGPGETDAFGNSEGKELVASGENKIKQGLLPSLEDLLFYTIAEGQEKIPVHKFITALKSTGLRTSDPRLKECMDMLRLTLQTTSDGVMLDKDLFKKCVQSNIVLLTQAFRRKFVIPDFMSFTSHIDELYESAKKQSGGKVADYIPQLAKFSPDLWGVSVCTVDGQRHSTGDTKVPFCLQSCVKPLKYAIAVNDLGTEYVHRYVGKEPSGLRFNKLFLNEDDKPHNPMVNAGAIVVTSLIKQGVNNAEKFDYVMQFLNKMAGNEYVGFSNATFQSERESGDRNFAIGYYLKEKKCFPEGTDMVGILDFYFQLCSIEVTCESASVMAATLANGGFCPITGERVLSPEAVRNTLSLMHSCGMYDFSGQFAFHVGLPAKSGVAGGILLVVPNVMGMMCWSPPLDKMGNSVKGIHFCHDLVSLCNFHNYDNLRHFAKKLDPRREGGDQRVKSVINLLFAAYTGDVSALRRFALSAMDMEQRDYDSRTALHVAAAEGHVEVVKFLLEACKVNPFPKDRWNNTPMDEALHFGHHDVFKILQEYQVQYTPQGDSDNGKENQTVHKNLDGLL
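Compounds were pin-transferred onto hKGA, after which L-glutamine (1 mM solution) and a detection mix of glutamate oxidase, HRP and Amplex Red were added. Initial and 30 min RT fluorescence reads were collected.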
HP1b binding inh: HTS for Inhibitors of HP1-beta Chromodomain Interactions with Methylated Histone Tails | Chromobox protein homolog 1 (Homo sapiens), P83916 | AlphaScreen HP1-beta / biotin-H3K9me3 peptide binding | Potency, µM (top dose mostly 114 µM), actives largely listed as inhibitors | 390,000 tested, 0.56% active | AID 540317, 2011; note: nearly all actives have a fitted effect of over 70% in size
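AlphaScreen: HP1-beta (50 nM) preformed 30 min with biotin-H3(1-18)K9me3 peptide (50 nM) in PBS pH 7.4, 0.01% Tween-20. Compound added for 30 min at RT, then streptavidin donor/nickel chelate acceptor beads (10 ug/mL) for 30 min.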
JMJD2A Tudor inh: qHTS Assay for Inhibitors of JMJD2A-Tudor Domain. Lysine-specific demethylase 4A (Homo sapiens), O75164. AlphaScreen JMJD2A-Tudor / H3K4me3 peptide binding. Potency, µM (titrated, usually from 114 µM), most hits filed as inhibitors. 390,000 tested, 4.4% active; note: nearly all actives have a fitted effect of over 50% in size
G9a inh: qHTS Assay for Inhibitors of Histone Lysine Methyltransferase G9a; G9a H3K9 monomethylation, AlphaScreen, 2 h; Histone-lysine N-methyltransferase EHMT2 (Homo sapiens), Q96KQ7; 350,000 tested, 8.8% active; Potency, µM (highest dose often 102 µM), usual class: inhibitors; note: nearly all actives have a fitted effect of over 75% in size
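Methyltransferase reactions run at room temperature for 2 h (20 nM enzyme, 500 nM biotin-H3K9 peptide, 20 uM SAM) after a 15 min compound preincubation; product detected by AlphaScreen beads and anti-H3K9me1 antibody.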
BAZ2B block: qHTS Assay for Inhibitors of BAZ2B; AlphaScreen BAZ2B-H3K14Ac peptide displacement; Potency, µM (titrated, usually from 114 µM), most hits filed as inhibitors; 360,000 tested, 4.4% active; AID 504333, 2011; note: nearly all actives have a fitted effect of over 60% in size
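AlphaScreen displacement: compounds (up to 110uM) incubated 30 min at room temperature with a preformed 50 nM BAZ2B/50 nM biotinylated H3K14Ac peptide complex in PBS pH 7.4 with Tween-20. Donor and acceptor beads at 10 ug/mL final added, 20 min light-protected before reading.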
Large screens that a line does not name were inactive; ! = not confirmed by another sample. Sampled rows, rich in hits. Any-hit rate of the full collection: about 10%. Calls come from the whole dose curve; as a rule, active = well fitted curve in the direction sought with a large enough effect; inconclusive = small, poorly fitted or top-dose-only effect, or another doubt; inactive = no such curve, though single readings can be large; an effect the other way counts as inactive or inconclusive.

O=C(N[C@@H](Cc1ccccc1)c1nc2ccccc2[nH]1)c1cc([N+](=O)[O-])ccc1Cl	G9a inh 10µM
COc1ccc(S(=O)(=O)Oc2cccc(C(=S)N3CCOCC3)c2)cc1	none
Cc1ccc(C)c(NC(=S)NCCN(C2CCCCC2)C2CCCC2)c1	G9a inh inconclusive
Cn1c(CN2CCC(C(N)=O)CC2)c(C#N)c2ccccc21	none
N#CC1(NC(=O)COc2cc(F)ccc2[N+](=O)[O-])CCCCC1	G9a inh inconclusive
Cc1cc(NS(=O)(=O)c2ccc(NC(=O)COc3ccc(Br)cc3)cc2)nc(C)n1	GLS inh inconclusive, JMJD2A Tudor inh 20µM (no result: G9a inh)
C#CCOCCOCCOCCNc1nc(N2CCN(C(=O)[C@H]([C@@H](C)CC)n3cc([C@@H](N)CC(C)C)nn3)CC2)nc(N2CCN(C(=O)[C@H]([C@@H](C)CC)n3cc([C@@H](N)CC(C)C)nn3)CC2)n1	JMJD2A Tudor inh inconclusive, G9a inh inconclusive, BAZ2B block 79µM
COc1ccc(OC)c(NC2=C(Cl)C(=O)N(Cc3ccccc3)C2=O)c1	HP1b binding inh inconclusive, JMJD2A Tudor inh 14µM, BAZ2B block 22µM
N#Cc1ccc(NC(=O)COC(=O)CNC(=O)C2CCCCC2)cc1	none
CC(=O)Nc1ccc(S(=O)(=O)NNC2=NS(=O)(=O)c3ccccc32)cc1	BAZ2B block 71µM
CCOC(=O)N1CCN(C(=O)CSc2nc(=O)n3ccc(C)cc3n2)CC1	none
COc1ccc(NC(=O)CSCC(=O)Nc2nnc(C3CC3)s2)cc1	none
CC1=CN2C(=N)/C(=C/c3ccc(C)o3)C(=O)N=C2S1	BAZ2B block inconclusive
CCCCNC(=S)N1CCN(c2nc3ccccc3s2)CC1	none (no result: G9a inh)
O=C(c1cccc(C(=O)N2CCN(c3ccccc3F)CC2)c1)N1CCN(c2ccccc2F)CC1	none
CCOC(=O)N1CCN(Cc2c(O)ccc3ccccc23)CC1	HP1b binding inh inconclusive, JMJD2A Tudor inh inconclusive, G9a inh inconclusive
COC(=O)c1ccccc1N(C)S(C)(=O)=O	none
COC(=O)C(Cc1c[nH]c2ccccc12)NC(=O)c1cc(-c2ccc(OC)c(OC)c2)oc1C (stereo unspecified)	JMJD2A Tudor inh 50µM, G9a inh 50µM
COc1ccc(Cl)cc1-c1n[nH]c(=S)n1Cc1ccccc1	G9a inh 3.2µM
CCCN(CCC)S(=O)(=O)c1ccc(Cl)c([N+](=O)[O-])c1	G9a inh inconclusive, BAZ2B block inconclusive
CCOC(=O)c1c(NC(=O)CSc2nnc(CNc3ccc(F)cc3)o2)sc(C(C)=O)c1C	BAZ2B block 50µM
CCCSC1=C(C#N)C(c2cccs2)CC(=O)N1 (stereo unspecified)	G9a inh inconclusive
N#Cc1c(NC(=O)c2ccc(Cn3cc(Br)cn3)o2)sc2c1CCCCCC2	G9a inh 11µM
CSc1sc(-c2ccnc(SCC(=O)C(C)(C)C)n2)c2c1C(=O)CC(C)(C)C2	none (no result: G9a inh)
CC1CC(C)(C)N(C(=O)CN2CCN(C)CC2)c2ccccc21 (stereo unspecified)	HP1b binding inh inconclusive, JMJD2A Tudor inh 20µM, BAZ2B block 25µM (no result: G9a inh)
Fc1ccc(Br)cc1C1C=C(c2ccc(Br)cc2)Nc2ncnn21 (stereo unspecified)	none
Oc1ccc(O)c(Cc2nc3ccccc3s2)c1	GLS inh inconclusive, HP1b binding inh 20µM, JMJD2A Tudor inh 13µM, G9a inh 10µM, BAZ2B block inconclusive
O=C(O)CN1C(=O)/C(=C\c2cccc(OCc3ccccc3)c2)SC1=S	HP1b binding inh inconclusive, JMJD2A Tudor inh inconclusive, BAZ2B block 56µM
COc1ccccc1N1CCN(C/C=C/c2ccc(N(C)C)cc2)CC1	G9a inh inconclusive, BAZ2B block 40µM (no result: GLS inh, HP1b binding inh, JMJD2A Tudor inh)
COCCNc1ccc(-c2nc(-c3cccc(C)c3)no2)cc1[N+](=O)[O-]	none
COc1ccc(NC(=O)NCc2ccncc2)cc1	none
CCOC(=O)c1nc(N)c(=O)n(-c2ccc(C)cc2)n1	none
Cc1ccc(SC2=C(Sc3ccc(C)cc3)C(=O)c3ccccc3C2=O)cc1	HP1b binding inh 3.5µM, JMJD2A Tudor inh 3.5µM, G9a inh 2.8µM, BAZ2B block 3.5µM
O=C(O)CCCC(=O)Nc1cc([N+](=O)[O-])ccc1O	none
CC(NC(=O)Nc1ccc([N+](=O)[O-])cc1)C(c1ccccc1)N1CCOCC1 (stereo unspecified)	G9a inh 39.8µM
O=C(NC1CCN(S(=O)(=O)c2ccc(F)cc2)CC1)C1CCCCC1	none
COC(=O)c1c(NC(=O)c2nc3nc(C)cc(C(F)F)n3n2)sc2c1CCC2	none
COc1ccccc1NC(=S)N(Cc1ccccc1)Cc1cccs1	none
CCOC(=O)c1ccc(CNC(=O)C2CCCCC2C(=O)OCC(F)(F)F)o1 (stereo unspecified)	none
COc1ccc(NC(=O)CN2C(=O)NC(C)(c3ccc4c(c3)OCO4)C2=O)cc1S(N)(=O)=O (stereo unspecified)	JMJD2A Tudor inh inconclusive (no result: G9a inh, BAZ2B block)
O=C1Nc2ccccc2C(=O)C1(Cl)Cc1ccccc1 (stereo unspecified)	GLS inh inconclusive, HP1b binding inh inconclusive, JMJD2A Tudor inh 50µM, G9a inh inconclusive, BAZ2B block 79µM
CCc1ccc(NC(=O)Cn2c(SCc3ccc(C)cc3)nc3ccncc32)cc1	none (no result: GLS inh, G9a inh, BAZ2B block)
CCOc1ccccc1-n1c(SCC(=O)Nc2ccccc2C(=O)O)nc2ccccc2c1=O	G9a inh 50µM
O=C1NC(=S)S/C1=C\C=C\c1ccc([N+](=O)[O-])o1	HP1b binding inh inconclusive, JMJD2A Tudor inh 16µM, BAZ2B block 11µM (no result: G9a inh)
CC[C@H](C)[C@@H]1NC(=O)c2cc([N+](=O)[O-])cc(F)c2OCC[C@@H](C(N)=O)NC(=O)[C@H](CCCCN)NC1=O	G9a inh inconclusive
CCOc1ccc(/C(O)=C2/C(=O)C(=O)N(c3ncccn3)C2c2ccc(Cl)cc2)cc1 (stereo unspecified)	G9a inh 50.1µM, BAZ2B block inconclusive
CCOC(=O)c1c(C)[nH]c(C(=O)COC(=O)/C=C/c2cccc(OC)c2OC)c1C	none
Cc1ccc2oc3nc(C)c(C(=O)Nc4cccc(C(F)(F)F)c4)cc3c(=O)c2c1	none
COc1ccc(N2CCN(CCCNC(=O)CC3Oc4ccc(C)cc4NC3=O)CC2)cc1 (stereo unspecified)	JMJD2A Tudor inh inconclusive, G9a inh 35µM, BAZ2B block inconclusive
Cc1ccc(S(=O)(=O)Nc2ccc(-c3cn4ccc(C)cc4n3)cc2)cc1	JMJD2A Tudor inh inconclusive, G9a inh 45µM
CC(=O)Nc1ccc(S(=O)(=O)N2CCC(c3nnc(-c4ccc(C)cc4)o3)CC2)cc1	G9a inh 28µM
Clc1ccc(CN2CCN(c3ncccn3)CC2)cc1	JMJD2A Tudor inh 13µM, BAZ2B block inconclusive (no result: G9a inh)
O=C(Nc1nccs1)c1cccc(N2C(=O)c3cccc4c([N+](=O)[O-])ccc(c34)C2=O)c1	none
Clc1ccc(OCCCCN2CCc3ccccc3C2)cc1	none (no result: G9a inh)
O=C(Nc1cccnc1)Nc1ccccc1Cl	none
Cc1cccc(N2CCN(C(=O)CCCOc3ccccc3)CC2)c1C	none
CC(C)(C)c1cc[n+](/C(C(=S)NC2CC2)=C(/[O-])c2ccc(Cl)s2)cc1	GLS inh inconclusive, G9a inh 10µM
Cc1nc2ccccc2c2c(N)c3ccccc3n12	GLS inh inconclusive, HP1b binding inh inconclusive, JMJD2A Tudor inh inconclusive, G9a inh 18µM, BAZ2B block inconclusive
CCC1CCCCN1C(=O)CSc1nc2ncccc2[nH]1 (stereo unspecified)	HP1b binding inh inconclusive, JMJD2A Tudor inh 50µM (no result: G9a inh)
CCCCCCC(=O)N1CCN(c2cc3c(cc2F)c(=O)c(C(=O)O)cn3CC)CC1	none (no result: G9a inh, BAZ2B block)
